From PubChem BioAssay AID1159580 (chemical genetic matrix, 2015)
In all, about 5,500 compounds went through this assay and about 2,000 (36%) were called active. Not shown: some 18% with an inconclusive outcome. Cut-off read from the data, not from the text of the source: active = normalized growth mostly below about 0.91 (no sharp cut-off); inconclusive = no clear call, values can overlap the other calls; inactive = mostly above about 0.92. The list shows a part of the results.

Assay: chemical genetic growth profiling, strain panel (AID 1159580);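 note: tested at 20 µM; growth read once vehicle control cultures reached saturation at 30 °C; 1 = growth at the plate median or of vehicle wells; lower values mean less growth of the strain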
Conditions: S. cerevisiae deletion strains, growth OD

Measured: normalized growth

COc1cc(O)c(C(=O)/C=C/c2ccccc2)c(OC)c1
inactive: locus YAL021C, strain ccr4, stronger effect = lower value 0.998 | locus YAL026C, strain drs2, stronger effect = lower value 0.945 | locus YAL030W, strain snc1, stronger effect = lower value 0.941 | locus YBL061C, strain skt5, stronger effect = lower value 0.928 | locus YBR021W, strain FUR4, stronger effect = lower value 0.895 | locus YBR171W, strain sec66, stronger effect = lower value 0.957 | locus YBR229C, strain ROT2, stronger effect = lower value 0.942 | locus YBR231C, strain swc5, stronger effect = lower value 0.917 | locus YCL029C, strain bik1, stronger effect = lower value 0.923 | locus YCL061C, strain MRC1, stronger effect = lower value 0.922 | locus YCL069W, strain vba3, stronger effect = lower value 0.946 | locus YCR088W, strain abp1, stronger effect = lower value 0.96 | locus YDL005C, strain med2, stronger effect = lower value 0.98 | locus YDL035C, strain GPR1, stronger effect = lower value 0.907 | locus YDL040C, strain nat1, stronger effect = lower value 0.937 | locus YDL101C, strain DUN1, stronger effect = lower value 0.916 | locus YDL185W, strain tfp1, stronger effect = lower value 0.945 | locus YDR001C, strain nth1, stronger effect = lower value 0.947 | locus YDR069C, strain doa4, stronger effect = lower value 0.963 | locus YDR159W, strain sac3, stronger effect = lower value 0.975 | locus YDR162C, strain NBP2, stronger effect = lower value 0.947 | locus YDR297W, strain sur2, stronger effect = lower value 0.947 | locus YDR334W, strain swr1, stronger effect = lower value 0.972 | locus YDR335W, strain msn5, stronger effect = lower value 0.949 | locus YDR388W, stronger effect = lower value 0.932 | locus YEL003W, strain gim4, stronger effect = lower value 0.914 | locus YEL037C, strain rad23, stronger effect = lower value 0.948 | locus YEL061C, strain CIN8 (second series), stronger effect = lower value 0.966 | locus YER016W, strain bim1, stronger effect = lower value 0.945 | locus YER111C, strain swi4, stronger effect = lower value 0.987 | locus YER167W, strain BCK2, stronger effect = lower value 0.95 | locus YFR010W, strain ubp6, stronger effect = lower value 0.944 | locus YGL078C, strain dbp3, stronger effect = lower value 0.943 | locus YGL167C, strain pmr1, stronger effect = lower value 0.921 | locus YGL173C, strain kem1, stronger effect = lower value 0.921 | locus YGL227W, strain vid30, stronger effect = lower value 0.968 | locus YHR013C, strain ard1, stronger effect = lower value 1.01 | locus YHR027C, strain rpn1, stronger effect = lower value 0.942 | locus YHR030C, strain SLT2, stronger effect = lower value 0.924 | locus YIL066C, strain RNR3, stronger effect = lower value 0.867 | locus YIL073C, strain SPO22, stronger effect = lower value 0.733 | locus YIL125W, strain kgd1, stronger effect = lower value 0.944 | locus YJL092W, strain hpr5, stronger effect = lower value 0.945 | locus YJL095W, strain BCK1 (second series), stronger effect = lower value 0.945 | locus YJL115W, strain asf1, stronger effect = lower value 0.979 | locus YJL134W, strain LCB3, stronger effect = lower value 0.953 | locus YJL154C, strain vps35, stronger effect = lower value 0.975
active: locus YAL013W, strain DEP1, stronger effect = lower value 0.897 | locus YBR009C, strain hhf1, stronger effect = lower value 0.846 | locus YBR023C, strain chs3, stronger effect = lower value 0.893 | locus YBR279W, strain paf1, stronger effect = lower value 0.894 | locus YCL011C, strain gbp2, stronger effect = lower value 0.867 | locus YCL016C, strain dcc1, stronger effect = lower value 0.861 | locus YDL074C, strain BRE1, stronger effect = lower value 0.682 | locus YDL134C, strain PPH21, stronger effect = lower value 0.807 | locus YDL192W, strain arf1, stronger effect = lower value 0.796 | locus YDR101C, strain arx1, stronger effect = lower value 0.857 | locus YDR137W, strain rgp1, stronger effect = lower value 0.717 | locus YDR195W, strain ref2 1.18 [resistant] | locus YDR318W, strain mcm21, stronger effect = lower value 0.816 | locus YDR392W, strain spt3, stronger effect = lower value 0.373 | locus YDR502C, strain sam2, stronger effect = lower value 0.819 | locus YER015W, strain faa2, stronger effect = lower value 0.89 | locus YER110C, stronger effect = lower value 0.863 | locus YER155C, strain BEM2 (second series), stronger effect = lower value 0.807 | locus YER155C, strain BEM2, stronger effect = lower value 0.625 | locus YGL086W, strain mad1, stronger effect = lower value 0.794 | locus YGL240W, strain doc1, stronger effect = lower value 0.819 | locus YGL248W, strain PDE1, stronger effect = lower value 0.8 | locus YGL253W, strain hxk2, stronger effect = lower value 0.85 | locus YGR135W, strain pre9, stronger effect = lower value 0.83 | locus YGR229C, strain SMI1, stronger effect = lower value 0.681 | locus YGR252W, strain gcn5, stronger effect = lower value 0.667 | locus YHR079C, strain IRE1 (second series), stronger effect = lower value 0.909 | locus YHR094C, strain hxt1, stronger effect = lower value 0.917 | locus YHR129C, strain ARP1, stronger effect = lower value 0.857 | locus YHR142W, strain chs7, stronger effect = lower value 0.791 | locus YHR200W, strain rpn10, stronger effect = lower value 0.891 | locus YIR030C, strain dcg1, stronger effect = lower value 0.898 | locus YJL095W, strain BCK1, stronger effect = lower value 0.574 | locus YJL129C, strain trk1, stronger effect = lower value 0.779 | locus YJL164C, strain tpk1, stronger effect = lower value 0.858 | locus YJL166W, strain qcr8, stronger effect = lower value 0.792
